Source: PubChem
This is a sample that favours compounds with a hit; in the whole collection about 4.1% have one here.
ssDAF12 agonist – S. stercoralis DAF-12 nuclear receptor activators, primary screen, cell-based, luminescence, HEK293, GRIP1 co-expression, lit1-tk-luc; Nuclear hormone receptor DAF-12 (Strongyloides stercoralis); activation, % at 6.8 µM; 1% of 370,000 active; AID 652126, 2013; HEK293 ssDAF-12/GRIP1 lit1-tk-luc reporter; % of 3 µM dafachronic acid response;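 active = activation above the mean over all tested compounds plus 3 SD, cut at about 0.9% in these data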;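 also: 0% = DMSO-only wells and 100% = 3 µM delta7-dafachronic acid wells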
DAX1 inh-1 – DAX1 (NR0B1) inhibitors, primary screen, cell-based, HEK293, Gal4-DAX1, luciferase luminescence. HEK293 Gal4-DAX1 luciferase reporter. inhibition, % at 6.75 µM. 0.99% of 340,000 active. AID 504766, 2011;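 active = inhibition above the mean over all tested compounds plus 3 SD, cut at about 4.2% in these data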;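 also: 0% = DAX1-transfected cells with DMSO and 100% = empty-vector control cells with DMSO; inhibition shows as a rise in luminescence from relieved DAX1 repression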
Target sequence (P51843 207-470 limits assumed): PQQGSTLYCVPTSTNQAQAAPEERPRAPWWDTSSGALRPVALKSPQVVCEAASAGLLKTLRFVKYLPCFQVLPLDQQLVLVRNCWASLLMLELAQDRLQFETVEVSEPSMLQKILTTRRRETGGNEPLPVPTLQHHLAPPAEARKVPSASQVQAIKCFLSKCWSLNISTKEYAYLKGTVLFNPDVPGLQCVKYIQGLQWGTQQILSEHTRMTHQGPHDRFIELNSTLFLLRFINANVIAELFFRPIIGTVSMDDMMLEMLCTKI
DAX1 inh-2 – DAX1 (NR0B1) inhibitors on StAR promoter, primary screen, cell-based, luminescence, SF-1 (NR5A1), full-length DAX-1 | HEK293T StAR-luciferase reporter, SF-1/DAX-1 repression relief | inhibition, % at 6.8 µM | 1.1% of 370,000 active;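 active = inhibition above the mean over all tested compounds plus 3 SD, cut at about 3.6% in these data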;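 also: 0% = DAX-1 cells with DMSO and 100% = cells lacking DAX-1 with DMSO; higher inhibition means more luminescence from relief of DAX-1 repression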
hcDAF-12 act – H. contortus DAF-12 nuclear receptor activators, primary screen, cell-based, luminescence, HEK293, lit1-tk-luc reporter; 1.4% of 370,000 active; HEK293 hcDAF-12 lit1-tk-luc reporter; 0% DMSO, 100% Δ7-dafachronic acid; AID 652067, 2013; activation, % at 6.8 µM;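 active = activation above the mean of all tested compounds plus 3 SD, cut at about 5.5% in these data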;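 also: 100% = response to 3 µM Δ7-dafachronic acid high control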
hgDAF-12 ag – H. glycines DAF-12 receptor agonists, primary screen, cell-based, luminescence, HEK293, GAL4 fusion, UAS-luciferase. Nuclear hormone receptor DAF-12 (Heterodera glycines), GAL4 fusion. HEK293 GAL4-hgDAF12 UAS-luciferase reporter, agonist luminescence; normalized to butyrate control. activation, % at 6.8 µM. 1.8% of 370,000 active. AID 687014, 2013;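 active = activation above a cutoff set at the mean of all screened compounds plus 3 SD, cut at about 10% in these data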;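 also: 0% = DMSO wells and 100% = sodium butyrate wells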
* = called active by the depositor; · = no result shown.

SMILES | ssDAF12 agonist | DAX1 inh-1 | DAX1 inh-2 | hcDAF-12 act | hgDAF-12 ag
CCC(=O)N1C(C(=O)N2CCCC2)CSC1c1ccc(OC)cc1 (stereo unspecified) | -1 | 4.3* | 0 | -1 | 1
COc1ccccc1C(=O)Nc1ccccc1SC(=O)c1ccccc1OC | 0 | 4.3* | 0 | 4 | -2
Clc1nc2c(-c3ccccc3)nnn2c2ccccc12 | 0 | 1 | 1 | 4 | 4
O=C(CSc1ncnc2c1cnn2-c1ccccc1)Nc1ccccc1 | -1 | -1 | 1 | 1 | 1
CCCCNC(=O)/C=C/c1ccc(S(=O)(=O)Nc2ccc(OC)cc2)cc1 | -1 | -1 | -1 | -1 | 0
Cc1ccc(-c2c[n+](CC(=O)Nc3ccccc3C)c3n2CCC3)cc1 | -2 | 4.3* | 0 | 1 | -1
Cc1c(Cc2c(C)n(C)n(-c3ccccc3)c2=O)c(=O)n(-c2ccccc2)n1C | 0 | 1 | 0 | 0 | 1
O=[N+]([O-])c1ccccc1C=CC=NN=Cc1ccccc1O | 0 | 5.5* | -1 | 2 | 1
COc1ccc(C(=O)NCCN(C)C)c2nc3ccccc3cc12 | 0 | -3 | -4 | 5.8* | -6
COc1ccc(C=C(c2nc3ccccc3s2)c2nc3ccccc3s2)cc1O | -2 | -3 | -2 | 1 | -3
COc1ccc(Nc2nc(-c3ccc(OC)cc3)cs2)cc1 | -1 | 2 | 1 | 1 | 12*
N#Cc1ccc(S(=O)(=O)NC(=O)[C@H]2O[C@@H](n3ccc(=O)[nH]c3=O)[C@H](O)[C@@H]2O)cc1 | -1 | · | 2 | -2 | 2
CCCC(=O)Nc1ccc(S(=O)(=O)N2CCc3ccccc32)cc1 | 0 | 4.8* | 0 | -2 | 1
COc1ccc(OCc2cc(C(=O)NC3CCOCC3)no2)c2ccccc12 | 0 | 0 | -2 | 6.3* | 3
C=CCOC(=O)N[C@H](c1ccccc1)[C@H](C)/C=C/CC(=O)OC | -1 | · | 0 | -1 | 0
O=C(CSc1ncnc2c1cnn2-c1ccccc1)NC1CCCC1 | 0 | 1 | 1 | 5.7* | 2
COc1ccc(CCC[C@@H](CCC(=O)N(c2ccccc2)c2ccccc2)CCc2ccccc2)cc1 | -2 | · | 0 | -2 | 2
NC(=O)c1ccc(N2CCN(S(=O)(=O)c3ccccc3)CC2)c([N+](=O)[O-])c1 | -3 | -3 | -5 | -3 | -7
Cc1cc2c(nc1C)CCCN2S(=O)(=O)c1ccccc1 | -1 | · | 2 | -1 | -1
O=C(Nc1ccc(F)cc1)Nc1ccccc1F | -1 | 0 | 1 | 3 | 11*
CN1NC(=O)c2ccccc2NC1=S | 0 | · | -1 | 1 | -1
Cc1cc(OCCN2CCCC2)ccc1[N+](=O)[O-] | 1.1* | -1 | 0 | -1 | 1
CCOc1ccc(CNC2CCCc3ccccc32)cc1 (stereo unspecified) | -1 | 9.1* | 0 | -3 | 0
COCCNC(=O)c1ccc2c3n(nc2c1)-c1ccccc1CO3 | 0 | 2 | 2 | 6.4* | 12*
COCCN(CC1CCCN(C2Cc3ccccc3C2)C1)C(=O)c1cccs1 (stereo unspecified) | -1 | 0 | 1 | 4 | 0
SMILES | ssDAF12 agonist | DAX1 inh-1 | DAX1 inh-2 | hcDAF-12 act | hgDAF-12 ag
CN1CCN(c2nc3ccccc3nc2NS(=O)(=O)c2ccc(Br)cc2)CC1 | 0 | 0 | -1 | 1 | 1
NS(=O)(=O)c1ccc(NC(=O)Nc2ccc(Cl)cc2)cc1 | -2 | 0 | -1 | 1 | 12*
CCCCCC(=O)N1C[C@@H](n2cc(C3CC3)nn2)[C@H](O)C[C@@H]1c1ccc(OC)cc1 | -1 | 1 | -2 | -2 | 2
O=C1C(c2ccncc2)=C(O)c2ccccc21 | 0 | 0 | 4.3* | 6.4* | 11*
O=C(NCCCn1ccnc1)c1cc2cc([N+](=O)[O-])ccc2oc1=O | 0 | 4.2* | 0 | 0 | 1
COc1ccc(C)cc1NC(=O)NC1CC(=O)N(c2ccc3c(c2)OCCO3)C1 (stereo unspecified) | -1 | 1 | 1 | 0 | -1
O=C(/C=C/c1cccs1)Nc1ccc(N2CCOCC2)c(S(=O)(=O)Nc2cc(Cl)ccc2Cl)c1 | -1 | -1 | 0 | 5.7* | 5
Cc1ccc(OC(=O)c2cccc(S(=O)(=O)N(C)C)c2)c(-n2nc3ccccc3n2)c1 | -1 | 2 | 3 | 5 | 10
Cc1ccc(OCC(=O)N/N=C2/SCC(=O)N2Cc2ccco2)cc1 | -1 | 6.9* | 1 | -2 | 0
O=C(CC(=O)c1ccccc1)c1ccccc1 | -1 | 2 | 3.6* | 1 | 11*
COc1ccccc1CNS(=O)(=O)c1cccs1 | 0 | 5.8* | -1 | 0 | -1
O=C(N/N=C/c1ccc([N+](=O)[O-])o1)c1cc2ccccc2o1 | -3 | -5 | -5 | -5 | -12
O=C(Nc1ccc(Cl)cc1C(F)(F)F)c1ccccc1Cl | -1 | 0 | 0 | -3 | 4
C/C(=N\NC(=O)COc1ccccc1-c1ccccc1)c1ccccn1 | -2 | -2 | 4.0* | 0 | -10
O=C(N/N=C/c1cccs1)c1ccccn1 | 0 | 2 | 3 | 5 | 12*
COc1ccc(CCNC(=O)COC(=O)Cc2ccccc2[N+](=O)[O-])cc1 | 0 | 1 | -3 | 3 | -6
CC1(C(=O)OCc2cc(=O)n3cc(Br)ccc3n2)CC1(Cl)Cl (stereo unspecified) | 0 | 0 | 3 | 2 | 11*
CC(=O)c1cccc(NC(=O)Nc2nc(C)cc(C)n2)c1 | 0 | 4.7* | 2 | 0 | -1
COC(=O)c1ccc(Cn2nnc3ccccc32)cc1 | -1 | 2 | 0 | -2 | 0
CC(C)(C)Nc1nc(Cl)nc(NCCN2CCOCC2)n1 | -1 | 5.4* | 0 | 0 | 0
